# Data taken from the supplement of paper PMC11732987, “Enantioselective OTUD7B fragment discovery through chemoproteomics screening and high-throughput optimisation” (Communications Chemistry, 2025).
# Values without a mark were called inactive.
# Key:
# Experiment in all cases: log2 ratio of Biotin-Ahx-Ub-VS probe labelling (fragment/DMSO); higher = less target engagement (more negative = stronger competition), active = hit call of the paper (q ≤ 0.05, log2 ratio ≤ -1)
# Conditions in all cases: compound concentration: 200 uM; treatment time: 3 h
# [1] = target: T1, ALG13 (UniProt Q9NP73)
# T1 sequence (whole entry): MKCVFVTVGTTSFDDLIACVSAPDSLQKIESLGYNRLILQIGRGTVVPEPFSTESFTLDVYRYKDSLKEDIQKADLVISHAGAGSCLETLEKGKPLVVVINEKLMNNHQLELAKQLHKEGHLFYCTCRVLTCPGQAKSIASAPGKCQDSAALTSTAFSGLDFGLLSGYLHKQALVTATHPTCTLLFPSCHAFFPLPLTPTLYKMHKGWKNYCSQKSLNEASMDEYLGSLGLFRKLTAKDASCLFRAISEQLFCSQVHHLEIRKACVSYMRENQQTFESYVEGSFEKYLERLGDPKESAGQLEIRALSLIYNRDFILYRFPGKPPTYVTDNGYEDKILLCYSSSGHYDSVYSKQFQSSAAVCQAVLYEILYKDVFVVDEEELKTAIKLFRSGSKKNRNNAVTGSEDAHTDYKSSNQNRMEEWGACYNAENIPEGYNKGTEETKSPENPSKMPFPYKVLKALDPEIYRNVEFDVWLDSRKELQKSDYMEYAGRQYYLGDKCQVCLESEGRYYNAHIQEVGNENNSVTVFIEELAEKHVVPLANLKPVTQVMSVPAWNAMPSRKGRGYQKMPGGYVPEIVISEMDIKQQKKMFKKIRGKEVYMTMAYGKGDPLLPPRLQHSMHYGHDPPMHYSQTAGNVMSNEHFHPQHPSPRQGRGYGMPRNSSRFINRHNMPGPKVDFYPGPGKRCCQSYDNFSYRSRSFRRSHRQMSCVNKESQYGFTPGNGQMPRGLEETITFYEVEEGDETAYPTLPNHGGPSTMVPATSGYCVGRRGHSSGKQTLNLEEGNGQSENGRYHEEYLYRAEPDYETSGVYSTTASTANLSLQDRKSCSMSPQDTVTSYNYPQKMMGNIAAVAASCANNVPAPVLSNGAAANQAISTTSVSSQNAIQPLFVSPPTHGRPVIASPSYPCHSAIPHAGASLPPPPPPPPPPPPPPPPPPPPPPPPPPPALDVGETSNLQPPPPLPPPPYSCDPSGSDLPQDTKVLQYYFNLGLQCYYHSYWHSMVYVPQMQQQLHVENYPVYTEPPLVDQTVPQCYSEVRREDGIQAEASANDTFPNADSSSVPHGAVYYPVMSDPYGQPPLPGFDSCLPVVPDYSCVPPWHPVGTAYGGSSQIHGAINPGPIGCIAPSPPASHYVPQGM
# In short: (§1)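 Lysate from HEK293T cells, 495 µg per sample in Tris/CHAPS/IGEPAL buffer with protease inhibitors, was treated for 3 h in triplicate with fragment at 200 µM or vehicle. Biotin-Ahx-Ub-VS was next added at 0.5 µM final for 1 h. The labelled DUBs were enriched with NeutrAvidin, digested with LysC and trypsin, and run by diaPASEF LC-MS/MS, with values given as average log2 fragment/vehicle ratios by unpaired t-test on global-median-normalised Spectronaut quantities of proteins with ≥2 unique peptides.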
# [2] = target: ATXN3 (UniProt P54252)
# In short: as §1
# [3] = target: T2, BAP1 (UniProt Q92560)
# T2 sequence (whole entry): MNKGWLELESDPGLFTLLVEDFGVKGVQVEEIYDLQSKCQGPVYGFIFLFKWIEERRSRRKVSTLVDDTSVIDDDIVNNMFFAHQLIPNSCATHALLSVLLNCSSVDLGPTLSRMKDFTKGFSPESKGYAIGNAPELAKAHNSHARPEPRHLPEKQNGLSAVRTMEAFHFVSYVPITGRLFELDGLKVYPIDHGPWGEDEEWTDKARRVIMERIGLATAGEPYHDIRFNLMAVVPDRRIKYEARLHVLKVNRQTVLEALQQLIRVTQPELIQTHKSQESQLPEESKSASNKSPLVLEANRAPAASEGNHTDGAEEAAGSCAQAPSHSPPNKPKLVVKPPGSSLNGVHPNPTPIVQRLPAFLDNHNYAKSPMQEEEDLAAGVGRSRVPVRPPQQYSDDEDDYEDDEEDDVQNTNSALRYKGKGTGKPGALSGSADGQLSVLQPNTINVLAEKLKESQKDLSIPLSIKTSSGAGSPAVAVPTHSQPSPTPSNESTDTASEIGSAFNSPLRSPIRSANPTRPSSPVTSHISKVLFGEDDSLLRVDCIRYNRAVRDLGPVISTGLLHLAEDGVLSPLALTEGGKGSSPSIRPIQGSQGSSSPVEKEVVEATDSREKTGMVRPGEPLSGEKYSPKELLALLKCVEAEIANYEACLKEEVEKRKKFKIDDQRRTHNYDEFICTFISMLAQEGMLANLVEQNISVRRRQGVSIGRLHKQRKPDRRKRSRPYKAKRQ
# In short: as §1
# [4] = target: EIF3F (UniProt O00303)
# In short: as §1
# [5] = target: EIF3H (UniProt O15372)
# In short: as §1
# [6] = target: T3, FAM105A (UniProt Q9NUU6)
# T3 sequence (whole entry): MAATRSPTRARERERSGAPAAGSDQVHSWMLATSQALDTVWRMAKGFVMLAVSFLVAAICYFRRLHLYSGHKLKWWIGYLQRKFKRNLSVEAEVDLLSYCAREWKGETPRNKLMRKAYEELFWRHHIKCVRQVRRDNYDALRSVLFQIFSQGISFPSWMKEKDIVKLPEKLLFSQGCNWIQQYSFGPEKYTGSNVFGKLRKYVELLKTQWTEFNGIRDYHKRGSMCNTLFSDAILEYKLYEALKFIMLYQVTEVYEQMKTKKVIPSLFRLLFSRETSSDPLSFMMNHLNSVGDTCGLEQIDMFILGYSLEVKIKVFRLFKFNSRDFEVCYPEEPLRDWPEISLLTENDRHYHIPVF
# In short: as §1
# [7] = target: OTUB1 (UniProt Q96FW1)
# In short: as §1
# [8] = target: T4, OTUD4 (UniProt Q01804)
# T4 sequence (whole entry): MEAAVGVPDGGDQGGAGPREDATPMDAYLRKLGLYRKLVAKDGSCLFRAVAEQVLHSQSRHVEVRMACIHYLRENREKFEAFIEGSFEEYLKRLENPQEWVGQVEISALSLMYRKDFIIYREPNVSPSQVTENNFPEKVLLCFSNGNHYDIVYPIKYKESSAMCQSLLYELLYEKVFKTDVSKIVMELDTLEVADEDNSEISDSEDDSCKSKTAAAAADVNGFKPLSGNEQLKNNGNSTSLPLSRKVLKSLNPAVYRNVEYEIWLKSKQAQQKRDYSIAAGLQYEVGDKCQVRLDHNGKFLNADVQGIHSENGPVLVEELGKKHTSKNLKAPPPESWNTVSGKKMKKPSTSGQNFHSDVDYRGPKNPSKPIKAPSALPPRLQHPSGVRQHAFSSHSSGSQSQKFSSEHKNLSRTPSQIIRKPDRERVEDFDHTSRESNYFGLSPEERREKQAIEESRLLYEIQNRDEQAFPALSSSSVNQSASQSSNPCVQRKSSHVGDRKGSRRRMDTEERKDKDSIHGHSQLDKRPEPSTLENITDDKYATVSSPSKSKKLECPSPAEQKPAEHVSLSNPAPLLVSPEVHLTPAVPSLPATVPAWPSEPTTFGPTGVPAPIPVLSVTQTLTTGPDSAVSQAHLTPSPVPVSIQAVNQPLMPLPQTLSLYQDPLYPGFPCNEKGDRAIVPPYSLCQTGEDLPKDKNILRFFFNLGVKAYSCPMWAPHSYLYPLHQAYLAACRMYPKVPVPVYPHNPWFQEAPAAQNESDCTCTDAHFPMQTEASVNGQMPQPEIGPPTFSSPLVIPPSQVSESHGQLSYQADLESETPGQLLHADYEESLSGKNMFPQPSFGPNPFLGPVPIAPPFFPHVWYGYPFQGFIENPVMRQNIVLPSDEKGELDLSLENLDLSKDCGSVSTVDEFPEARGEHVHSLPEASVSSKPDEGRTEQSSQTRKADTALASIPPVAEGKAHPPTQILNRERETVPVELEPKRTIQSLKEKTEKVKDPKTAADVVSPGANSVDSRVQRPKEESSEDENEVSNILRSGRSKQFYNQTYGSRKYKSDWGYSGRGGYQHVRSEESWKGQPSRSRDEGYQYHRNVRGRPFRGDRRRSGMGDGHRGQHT
# In short: as §1
# [9] = target: T5, OTUD5 (UniProt Q96G74)
# T5 sequence (whole entry): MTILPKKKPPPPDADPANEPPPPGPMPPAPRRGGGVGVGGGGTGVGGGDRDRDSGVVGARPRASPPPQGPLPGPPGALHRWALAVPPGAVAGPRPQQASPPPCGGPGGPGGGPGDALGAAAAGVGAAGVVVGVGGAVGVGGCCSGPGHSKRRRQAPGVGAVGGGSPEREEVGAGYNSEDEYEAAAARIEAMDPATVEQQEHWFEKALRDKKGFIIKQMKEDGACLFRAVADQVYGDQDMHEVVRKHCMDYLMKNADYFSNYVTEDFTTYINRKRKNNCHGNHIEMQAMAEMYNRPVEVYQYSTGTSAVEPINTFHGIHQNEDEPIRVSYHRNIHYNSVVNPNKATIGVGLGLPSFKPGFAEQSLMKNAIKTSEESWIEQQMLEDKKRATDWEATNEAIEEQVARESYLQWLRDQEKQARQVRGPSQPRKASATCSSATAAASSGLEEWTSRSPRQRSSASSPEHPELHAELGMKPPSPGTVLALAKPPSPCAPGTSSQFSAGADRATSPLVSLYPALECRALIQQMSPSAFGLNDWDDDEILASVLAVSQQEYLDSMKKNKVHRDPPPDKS
# In short: as §1
# Chain of OTUB1 (Q96FW1 whole entry): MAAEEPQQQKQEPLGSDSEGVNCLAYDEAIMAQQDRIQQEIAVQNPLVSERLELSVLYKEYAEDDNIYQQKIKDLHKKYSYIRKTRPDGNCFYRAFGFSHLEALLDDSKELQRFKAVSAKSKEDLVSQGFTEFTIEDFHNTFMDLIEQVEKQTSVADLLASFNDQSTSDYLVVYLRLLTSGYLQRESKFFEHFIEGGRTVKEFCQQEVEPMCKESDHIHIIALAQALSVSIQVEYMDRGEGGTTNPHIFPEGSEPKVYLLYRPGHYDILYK
# Chain of ATXN3 (P54252 whole entry): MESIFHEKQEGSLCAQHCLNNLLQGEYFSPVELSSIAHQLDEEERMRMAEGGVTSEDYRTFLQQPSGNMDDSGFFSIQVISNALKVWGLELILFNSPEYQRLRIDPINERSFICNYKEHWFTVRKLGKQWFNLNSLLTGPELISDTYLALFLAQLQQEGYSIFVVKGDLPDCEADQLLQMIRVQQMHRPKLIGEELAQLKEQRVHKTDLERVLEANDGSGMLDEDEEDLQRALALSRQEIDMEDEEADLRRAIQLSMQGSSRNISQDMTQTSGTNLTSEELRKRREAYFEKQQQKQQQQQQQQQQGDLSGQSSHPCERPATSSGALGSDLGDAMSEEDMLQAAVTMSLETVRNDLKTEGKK
# Chain of EIF3F (O00303 whole entry): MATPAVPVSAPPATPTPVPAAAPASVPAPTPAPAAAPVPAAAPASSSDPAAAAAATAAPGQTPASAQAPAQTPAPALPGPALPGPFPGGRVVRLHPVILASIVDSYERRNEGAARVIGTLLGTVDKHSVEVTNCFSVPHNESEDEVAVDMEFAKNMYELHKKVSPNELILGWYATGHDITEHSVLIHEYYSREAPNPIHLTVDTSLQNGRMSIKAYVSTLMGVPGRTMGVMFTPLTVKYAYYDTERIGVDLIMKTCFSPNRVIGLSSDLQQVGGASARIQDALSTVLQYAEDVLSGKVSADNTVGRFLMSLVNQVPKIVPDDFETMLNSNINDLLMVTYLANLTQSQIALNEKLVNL
# Chain of EIF3H (O15372 whole entry): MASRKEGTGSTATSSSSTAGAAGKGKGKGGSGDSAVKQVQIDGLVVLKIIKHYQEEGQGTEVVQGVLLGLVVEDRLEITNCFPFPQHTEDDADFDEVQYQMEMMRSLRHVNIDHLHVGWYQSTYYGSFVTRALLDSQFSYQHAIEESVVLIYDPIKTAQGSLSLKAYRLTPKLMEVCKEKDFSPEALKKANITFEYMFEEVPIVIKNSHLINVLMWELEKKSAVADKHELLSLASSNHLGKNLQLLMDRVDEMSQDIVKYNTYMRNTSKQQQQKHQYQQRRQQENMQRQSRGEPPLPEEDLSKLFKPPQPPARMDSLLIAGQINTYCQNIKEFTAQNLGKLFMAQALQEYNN
smiles,measurement,setting,value
COc1ccccc1C(C)NC(=O)CCl (centres undefined),log2 ratio of Biotin-Ahx-Ub-VS probe labelling,[1],-0.0378
same,log2 ratio of Biotin-Ahx-Ub-VS probe labelling,[2],-0.0967
same,log2 ratio of Biotin-Ahx-Ub-VS probe labelling,[3],-2.35 (active)
same,log2 ratio of Biotin-Ahx-Ub-VS probe labelling,[4],-0.185
same,log2 ratio of Biotin-Ahx-Ub-VS probe labelling,[5],-0.0831
same,log2 ratio of Biotin-Ahx-Ub-VS probe labelling,[6],-0.0799
same,log2 ratio of Biotin-Ahx-Ub-VS probe labelling,[7],-0.298
same,log2 ratio of Biotin-Ahx-Ub-VS probe labelling,[8],-0.393
same,log2 ratio of Biotin-Ahx-Ub-VS probe labelling,[9],-0.514
